In the library only some 3.5% were active in any assay of this set; here they are far more common.
TEAD-YAP block – TEAD-YAP interaction inhibition; HEK-TIYL cells, TEAD-Gal4/YAP UAS-luciferase luminescence; inhibition, % at 9.12 µM; 1.4% of 640,000 active; AID 1259422; in the data active means inhibition above about 32%;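 further: 0% = median of test compound wells and 100% = reference inhibitor wells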
MITF inh – blocks human microphthalmia-associated transcription factor. O75030. AlphaScreen MITF homodimerization, bead proximity signal. inhibition, % at 2.6 µM. 0.91% of 650,000 active. AID 1259374; in the data active means inhibition above about 50%;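 further: 0% = vehicle wells with protein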
FBW7 activator – human FBW7 E3 ligase activation, primary screen; AID 1259310; 0.13% of 650,000 active; AlphaScreen FBW7–phospho-cyclin E peptide binding, activator screen; normalized activity (activation), % at 26.1 µM; in the data active means normalized activity above about 1.9%;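 further: purified mutant Fbw7 with reduced substrate affinity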
GPR151 ag – human GPR151 activation | Q8TDV0 | PathHunter beta-arrestin GPR151 cells, luminescence | activation, % at 11.2 µM | 1% of 650,000 active | AID 1508602; in the data active means activation above about 4.9%;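 further: 0% = median of compound wells and 100% = cells with positive control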
Target sequence (Q8TDV0 whole entry, looked up): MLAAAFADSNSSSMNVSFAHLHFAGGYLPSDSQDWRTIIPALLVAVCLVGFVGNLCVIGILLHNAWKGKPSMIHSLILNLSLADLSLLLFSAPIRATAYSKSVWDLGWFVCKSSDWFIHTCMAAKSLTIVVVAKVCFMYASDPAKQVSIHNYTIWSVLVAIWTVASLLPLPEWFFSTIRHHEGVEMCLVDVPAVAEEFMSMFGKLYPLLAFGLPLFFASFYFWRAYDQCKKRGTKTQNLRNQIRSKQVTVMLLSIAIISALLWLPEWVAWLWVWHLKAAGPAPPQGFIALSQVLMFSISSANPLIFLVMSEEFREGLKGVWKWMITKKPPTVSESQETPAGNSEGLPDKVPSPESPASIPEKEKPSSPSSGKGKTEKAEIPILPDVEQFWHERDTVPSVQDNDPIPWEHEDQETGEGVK
MITF inh conf – confirmation of human MITF inhibitors; AlphaScreen MITF homodimerization, biotin/His-MITF beads; shares compounds with MITF inh; inhibition, % at 2.6 µM; 16% of 4,700 active;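 active means inhibition above a cutoff derived from the DMSO control wells, cut at about 28% in these data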;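 further: 0% = MITF dimer wells with DMSO only; inhibitors lower the bead chemiluminescence by keeping MITF from dimerizing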
AlphaScreen intf2 – counter-screen: compounds optically interfering with AlphaScreen; LysRS AlphaScreen counterscreen, signal interference, triplicate; inhibition, % at 2.6 µM; AID 1259376; shares compounds with MITF inh; 7.6% of 4,700 active;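 active means inhibition above a cutoff derived from the DMSO control wells, cut at about 30% in these data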
The depositor's hits bear a star; x = not tested or not shown.

SMILES	TEAD-YAP block	MITF inh	FBW7 activator	GPR151 ag	MITF inh conf	AlphaScreen intf2
O=C1OC(/C=C/c2ccc([N+](=O)[O-])cc2)=NC/1=C/c1cccc(Br)c1	6	3	0	0	x	x
O=C(CNCCOCCO)N1c2ccccc2Sc2ccccc21	12	74*	0	1	6	7
CCCCCCN(CCCCCC)CC(=O)Nc1c2c(nc3ccccc13)CCC2	-3	71*	0	1	21	17
Fc1ccc(Br)cc1C1CC(c2cccnc2)Nc2nnnn21 (stereo not drawn)	0	3	0	0	x	x
O=C(O)c1cc(-c2ccco2)nc2ccc(Br)cc12	-7	58*	0	0	20	18
CCN(CC)CCNC(=O)c1ccc2nc(N3CCCCC3)sc2c1	-43	6	0	0	x	x
N#Cc1ccccc1S(=O)(=O)N1CCN(CC(O)c2ccccc2)CC1 (stereo not drawn)	1	58*	0	-2	-11	-4
C=CCSc1nc2c(c(=O)n1-c1ccc(OC)cc1)C1(CCCC1)Cc1ccccc1-2	-13	-4	0	0	x	x
CCC1Oc2ccc(C)cc2N(CC(=O)N(Cc2ccccc2)Cc2ccncc2)C1=O (stereo not drawn)	13	11	0	1	x	x
CC(O)CNCCCCOc1ccc2ccccc2c1Br (stereo not drawn)	3	71*	0	1	53*	40*
OC1CCC(Nc2nc(-c3cccnc3)nc3sc4c(c23)CCC4)CC1 (stereo not drawn)	-11	3	0	0	x	x
O=C(COc1ccc(Br)cc1Cl)N1CCCCC1	-18	6	0	2	x	x
COc1cc(CN2CCN(Cc3cccc(Cl)c3)CC2)c([N+](=O)[O-])cc1OC	-6	57*	0	1	20	24
Cc1ccc(SCCCCN2CCNCC2)cc1	-28	61*	0	1	27	-3
O=C(Nc1nc(-c2ccccc2)cs1)c1cncc(Br)c1	-8	2	0	-1	x	x
CCc1ccc(CN2CCN(CC3CC=CCC3)CC2)cc1 (stereo not drawn)	-8	69*	0	-1	-4	1
Cc1cccc(NC(=O)CC2Sc3ccc(C(F)(F)F)cc3NC2=O)c1C (stereo not drawn)	4	66*	0	0	4	-7
O=C(CC1S/C(=N/N=C2\CSC(=O)N2)NC1=O)Nc1ccccc1 (stereo not drawn)	-2	65*	0	3	66*	100*
Nc1ccc2oc(-c3ccccc3Br)nc2c1	25	6	1	-1	x	x
CC(NC(=S)N1CCN(C(=O)c2ccco2)CC1)C12CC3CC(CC(C3)C1)C2 (stereo not drawn)	-2	-20	0	1	x	x
CCN1C(=O)/C(=C/c2ccc(-c3ccc([N+](=O)[O-])cc3)o2)NC1=S	3	52*	0	0	-7	14
O=C1NC(=S)N/C1=C/c1ccc(O)c(Cl)c1	5	8	0	1	x	x
Cc1ccc(S(=O)(=O)NCCC(=O)NC2CCCCC2)cc1	5	41	0	0	x	x
COc1ccc(NC(=O)CC2S/C(=N/N=C3\CSC(=O)N3)NC2=O)cc1 (stereo not drawn)	3	82*	-2	-2	62*	100*
O=C(O)CNS(=O)(=O)c1ccc(Br)s1	-2	3	0	1	x	x
SMILES	TEAD-YAP block	MITF inh	FBW7 activator	GPR151 ag	MITF inh conf	AlphaScreen intf2
COc1ccc(-c2c(F)ccc3cnc(Nc4ccc(-n5cnc(N6CCOCC6)n5)cc4)nc23)cc1F	-10	56*	0	0	21	26
Nc1ccc(C(=O)OCc2c(Cl)cccc2Cl)cc1[N+](=O)[O-]	3	-5	0	0	x	x
CCOc1ccc(/C=N/n2c(C)nc3ccccc3c2=O)cc1	0	-4	0	-1	x	x
CN1C(=O)c2ccc(C(=O)NCc3ccc(Cl)cc3)cc2C1=O	3	-1	0	3	x	x
N#C/C(=C/c1ccco1)c1nc(-c2cc3ccccc3oc2=O)cs1	0	1	0	-1	x	x
CCCN(CCC)C(=O)c1c(NC(C)=O)sc2c1CCCCC2	-10	65*	0	2	63*	38*
COc1cc(CN2CCC(N3CCN(C)CC3)CC2)cc(OC)c1OC	-1	87*	0	0	-14	-5
O=S(=O)(c1ccc2ccccc2c1)N1CCN(Cc2ccc(F)cc2)CC1	11	54*	0	0	12	12
C=Cn1ccnc1P(c1ccccc1)c1nccn1C=C	-8	104*	-1	-1	110*	100*
O=C(CN1CCN(Cc2ccccc2)CC1)Nc1ccc(C(=O)N2CCCCC2)cc1	3	65*	0	1	12	-2
COc1cccc(C(=O)N2CCN(Cc3ccc(OC)c(OC)c3)CC2)c1	3	61*	0	1	-2	-4
O=S(=O)(NCc1ccccc1)c1ccc(S(=O)(=O)NCc2ccncc2)cc1	29	5	0	3	x	x
c1ccc(CN2CCCC2c2nc(-c3ccncc3)n[nH]2)nc1 (stereo not drawn)	-6	101*	-1	0	92*	100*
CC(=O)Nc1ccc(NC(=O)Cc2ccc(Br)cc2)cc1	-7	58*	0	-1	19	8
Cc1cccc(OCC(O)Cn2c(N3CCCC3)nc3c2c(=O)[nH]c(=O)n3C)c1 (stereo not drawn)	1	14	1	0	x	x
COc1ccc(OCc2cc(C(=O)NC(C)Cc3ccccn3)no2)c(Cl)c1 (stereo not drawn)	-6	7	0	1	x	x
CCOC(=O)C(=CNc1ccccc1[N+](=O)[O-])C(=O)OCC	5	4	0	0	x	x
Cc1ccc(Nc2nc(NCCN3CCOCC3)nc3nccnc23)cc1C	-8	61*	1	-2	-7	-4
OCCC1CN(Cc2cnn(-c3ccccc3F)c2)CCN1Cc1ccccc1 (stereo not drawn)	-4	2	0	1	x	x
c1ccc(C2CCC(N3CCN(Cc4ccco4)CC3)CC2)cc1 (stereo not drawn)	-9	67*	0	0	4	6
CSc1ccc(CN2CCOc3ccc(CN4CCN(C(C)=O)CC4)cc3C2)cc1	37*	88*	0	1	3	-2
CCC(C(=O)NCCN(CC)c1ccccc1)N1C(=O)COc2ccccc21 (stereo not drawn)	10	9	1	0	x	x
COc1ccc(-c2cnn3ccc(NCc4cccnc4)nc23)cc1OC	17	55*	0	1	3	5
COc1ccc(C(=O)OCC2CC(c3ccccc3)=NO2)cc1OC (stereo not drawn)	-7	-1	0	0	x	x
CCCNC(=O)c1cnc(Nc2cnccn2)s1	-12	55*	0	-2	3	8
O=C(CC(NCc1ccccn1)C(=O)O)Nc1ccc(F)cc1 (stereo not drawn)	-15	108*	0	2	102*	100*
